Reference: PubChem BioAssay
Where “and” joins values, the source holds several entries; their conditions need not be identical. Equal values may be shown once. Calls of active or inactive are those of the source.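 How the source made its calls, unless noted: active means compound that reduces growth-factor-driven endothelial tube area in a mixed cell culture, no cutoff stated; inactive means the rest.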

What was measured:
[1] = stimulators of nuclear beta-catenin in C2C12, primary screen, imaging, WNT3A-conditioned medium, mouse C2C12, NPC library (AID 1117326; in the data active means nuclear beta-catenin stimulation mostly above about 4.2%, no sharp cut-off; inactive means mostly below about 10%); settings: stronger effect = higher value
[2] = stimulators of insulin release from INS-1E, primary screen, cell-based, 5 mM glucose, NPC library (AID 1117329;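 active means compound raises insulin release from rat beta cells at 5 mM glucose, no numeric limit stated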); settings: rat INS-1E insulin secretion, at 10 µM, stronger effect = higher value
[3] = growth inhibition of GSK3B-pretreated HCT116 cells – cell-based, CellTiter-Glo, 0.2 to 20 µM (AID 1117336;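 active means compounds lowering colon cancer cell viability after pretreatment blocking the GSK3B kinase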); settings: HCT116 viability after GSK3B inhibitor, at 20 µM, stronger effect = higher value
[4] = inhibition of endothelial tube formation, primary screen, imaging, VEGF stimulated, CD31 staining, tube area, NPC library (AID 1117340); settings: VEGF-stimulated ADSC/ECFC co-culture, at 10 µM, stronger effect = higher value
[5] = glucagon-like peptide 1 release enhancers, primary assay, NCI-H716 cell line, NPC library (AID 1117341;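 active means compound raises GLP1 secretion from the human gut endocrine cells, with no numeric limit stated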); settings: NCI-H716 cells, at 10 µM, stronger effect = higher value
[6] = HCT116 colon cancer cell growth inhibition, primary screen, CellTiter-Glo luminescence, NPC library (AID 1117342;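 active means compounds that lower survival of HCT116 colon cancer cells in the luminescence readout, no numeric limit stated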); settings: at 20 µM (top of the series)
[7] = CellTiter-Glo luminescent readout of SW480 viability loss, NPC library primary (AID 1117343;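 active means compounds that lower viability of the colon cancer cells in the luminescence readout, with no numeric limit stated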); settings: CellTiter-Glo luminescence; at 20 µM (top of the series) unless noted
[8] = decreased DLD-1 cellular survival, CellTiter-Glo luminescent readout, NPC compound collection, primary HTS (AID 1117346;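 active means compounds that lower survival of DLD-1 colon cancer cells in the luminescence readout, no cutoff given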); settings: DLD-1 viability, CellTiter-Glo luminescence; at 20 µM (top of the series)
[9] = differential killing of epithelial or mesenchymal cells, primary screen, imaging, PC-3E GFP, TEM4-18 mCherry, co-culture (AID 1345086;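 active means compounds killing one labelled cell type while sparing the other, by normalised counts and ratio limits, not self-fluorescent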;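 on all read-outs here: cells exposed to compound for 72 h before imaging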;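 on red/green cell ratio (normalised): normalised mesenchymal count divided by normalised epithelial count so high means epithelial killing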); settings: imaging cell counts, at 1 µM; for red/green cell ratio (normalised): actives lie on both sides, counts scaled to control wells, 1 = unselective
[10] = sensitizers of A549 cells to miR-34 induction, primary screen, imaging, A549 dox-inducible miR-34, nuclei and caspase counts (AID 1347080;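 active means compounds whose cell count with miR-34 switched on is under 0.7 times the count with it off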); settings: A549 miR-34 inducible, Hoechst nuclei count, 48 h
[11] = target: NAD(+) hydrolase SARM1 (Homo sapiens) (UniProt Q6SZW1); experiment: SARM1 TIR NADase inhibitors, cell lysate, NAD-Glo luminescence (AID 1508614;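 active means compound whose remaining NAD level is above about 45 nM, limit read from the data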); settings: SAM-TIR HEK293T lysate NADase, at 1 µM, stronger effect = higher value
Chain of NAD(+) hydrolase SARM1 (Homo sapiens) (Q6SZW1 whole entry, looked up): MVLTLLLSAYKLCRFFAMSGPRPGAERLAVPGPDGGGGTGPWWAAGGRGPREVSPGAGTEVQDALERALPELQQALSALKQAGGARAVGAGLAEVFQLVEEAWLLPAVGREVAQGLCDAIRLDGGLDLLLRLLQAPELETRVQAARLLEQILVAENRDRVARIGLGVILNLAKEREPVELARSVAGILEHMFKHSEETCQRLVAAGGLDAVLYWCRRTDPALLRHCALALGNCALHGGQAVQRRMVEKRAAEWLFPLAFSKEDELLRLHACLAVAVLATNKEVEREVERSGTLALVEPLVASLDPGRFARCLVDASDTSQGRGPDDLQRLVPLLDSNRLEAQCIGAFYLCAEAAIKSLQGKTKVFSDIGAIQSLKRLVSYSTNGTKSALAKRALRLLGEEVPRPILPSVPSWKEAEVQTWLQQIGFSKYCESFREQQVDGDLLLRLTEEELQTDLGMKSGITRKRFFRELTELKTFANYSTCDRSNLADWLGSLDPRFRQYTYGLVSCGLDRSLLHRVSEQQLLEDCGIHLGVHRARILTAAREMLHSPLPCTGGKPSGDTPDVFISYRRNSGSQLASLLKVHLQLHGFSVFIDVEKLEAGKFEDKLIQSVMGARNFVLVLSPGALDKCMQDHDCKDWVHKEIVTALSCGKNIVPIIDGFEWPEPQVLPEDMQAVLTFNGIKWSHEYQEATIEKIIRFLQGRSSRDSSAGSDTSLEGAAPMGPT

[12] = liver-stage malaria parasite growth inhibition, primary screen, cell-based, HepG2, luciferase luminescence, HepG2 viability (AID 624349; in the data active means parasite load remaining mostly below about 12%, no sharp cut-off; inactive means mostly above about 10%;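 further: 100% = mean of DMSO negative control wells on the same plate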); settings: P. berghei liver stage in HepG2, luciferase luminescence, concentration not given here; parasite load remaining: stronger effect = lower value; viability: measured here: HepG2 viability without parasites
[13] = survival rescue of mitochondrial mutant cells in low glucose, primary screen, MELAS cybrids, Rieske KO mouse fibroblasts, CellTiter-Glo (AID 1508586;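 active means mean z-score across replicates of 1.96 or higher in either the MELAS or the Rieske mutant cell line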;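 further: z relative to plate mean and SD of compound and empty wells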)
[14] = viability rescue of complex I mutant cybrids, primary screen, cell-based, galactose medium, ATP luminescence (AID 1645843;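 active means z-score of at least 1.8 in each of two replicates, scored against plate mean and spread of sample wells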;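 further: positive z means more ATP and so rescue of galactose-driven cybrid death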); settings: complex I mutant cybrid cells, 72 h, stronger effect = higher value
[15] = measured here: epithelial PC-3E GFP cell survival
[16] = measured here: mesenchymal TEM4-18 mCherry cell survival
[17] = stronger effect = lower value, cell number ratio, induced over uninduced
[18] = measured here: relative caspase fold change +Dox/-Dox
[19] = measured here: total cells with miR-34 induction, stronger effect = lower value
[20] = measured here: total cells without miR-34 induction

For `NC(=O)CCCCC1CCSS1` (configuration not stated), which nuclear beta-catenin stimulation ([1]; at 10 µM) is on record?
The nuclear beta-catenin stimulation was -0.8% (inactive).

What about the nuclear beta-catenin stimulation ([1]; stimulation, at 2 µM) of the same compound?
The nuclear beta-catenin stimulation was 2.1%.

What about the insulin secretion stimulation [2] of the same compound?
Its insulin secretion stimulation is -0.6% (inactive).

What about the viability decrease [3] of the same compound?
Its viability decrease is -164% (inactive).

And the tube area decrease [4]?
The tube area decrease was 18% (inactive).

And the GLP1 secretion stimulation [5]?
The GLP1 secretion stimulation was -0.8% (inactive).

What about the inhibition of viability [6] of the same compound?
The inhibition of viability was -10.3% (inactive).

What about the viability decrease (inhibition) [7] of the same compound?
Its viability decrease (inhibition) is -43.7% (inactive).

And the viability decrease (inhibition) [8]?
The viability decrease (inhibition) was -25.4% (inactive).

And the red/green cell ratio (normalised) [9]?
The red/green cell ratio (normalised) was 1.02 (inactive).

And the normalised cell number [9, 15]?
The normalised cell number was 0.81.

What about the normalised cell number [9, 16] of the same compound?
Its normalised cell number is 0.82.

What about the fold change [10, 17] of the same compound?
The fold change was 0.89 (inactive).

What about the fold change [10, 18] of the same compound?
The fold change was 1.01.

And the cell count [10, 19]?
The cell count was 8370.

What about the cell count [10, 20] of the same compound?
The cell count was 9400.

What about the remaining NAD [11] of the same compound?
The remaining NAD was 10 nM (inactive).

Which results are given for `NC(=O)C1(N2CCCCC2)CCN(CCCC(=O)c2ccc(F)cc2)CC1`?
nuclear beta-catenin stimulation ([1]; at 10 µM): -0.9% (inactive); nuclear beta-catenin stimulation ([1]; stimulation, at 2 µM): -2%; insulin secretion stimulation [2]: -0.5% (inactive); viability decrease [3]: -17.7% (inactive); tube area decrease [4]: 11.1% (inactive); GLP1 secretion stimulation [5]: 2.8% (inactive); inhibition of viability [6]: 15.3% (inactive); viability decrease (inhibition) [7]: 12.8% (inactive); viability decrease (inhibition) [8]: -5.9% (inactive); red/green cell ratio (normalised) [9]: 0.88 (inactive); normalised cell number [9, 15]: 1.16; normalised cell number [9, 16]: 1.02; fold change [10, 17]: 0.938 (inactive); fold change [10, 18]: 0.733; cell count [10, 19]: 8980; cell count [10, 20]: 9580; remaining NAD [11]: 10 nM (inactive)

What does the source list for `CNCc1ccccc1`?
nuclear beta-catenin stimulation ([1]; at 10 µM): -1.9% (inactive); nuclear beta-catenin stimulation ([1]; stimulation, at 2 µM): 0.6%; insulin secretion stimulation [2]: -0.1% (inactive); viability decrease [3]: -25.9% (inactive); tube area decrease [4]: -5.5% (inactive); GLP1 secretion stimulation [5]: -3.4% (inactive); inhibition of viability [6]: -14.3% (inactive); viability decrease (inhibition) [7]: -24.6% (inactive); viability decrease (inhibition) [8]: -15.4% (inactive); red/green cell ratio (normalised) [9]: 0.9 (inactive); normalised cell number [9, 15]: 1.18; normalised cell number [9, 16]: 1.06

Which parasite load remaining [12] does the source give for `COc1cc(C(=O)NCCCCCC(=O)O)cc(OC)c1OC` here?
Its parasite load remaining is 48.5% (inactive).

What about the viability [12] of the same compound?
The viability was 104%.

What about the nuclear beta-catenin stimulation ([1]; at 10 µM) of the same compound?
Its nuclear beta-catenin stimulation is -0.1% (inactive).

What about the nuclear beta-catenin stimulation ([1]; stimulation, at 2 µM) of the same compound?
The nuclear beta-catenin stimulation was -2.6%.

What about the insulin secretion stimulation [2] of the same compound?
The insulin secretion stimulation was 0.5% (inactive).

What about the viability decrease [3] of the same compound?
Its viability decrease is 5.7% (inactive).

What about the tube area decrease [4] of the same compound?
The tube area decrease was 12.7% (inactive).

And the GLP1 secretion stimulation [5]?
Its GLP1 secretion stimulation is -0.6% (inactive).

What about the inhibition of viability [6] of the same compound?
Its inhibition of viability is 6.2% (inactive).

What about the viability decrease (inhibition) [7] of the same compound?
Its viability decrease (inhibition) is -6.6% (inactive).

And the viability decrease (inhibition) [8]?
Its viability decrease (inhibition) is -0.7% (inactive).

And the red/green cell ratio (normalised) [9]?
Its red/green cell ratio (normalised) is 0.91 (inactive).

And the normalised cell number [9, 15]?
The normalised cell number was 0.95.

What about the normalised cell number [9, 16] of the same compound?
Its normalised cell number is 0.86.

And the fold change [10, 17]?
The fold change was 0.815 (inactive).

And the fold change [10, 18]?
The fold change was 7.04.

What about the cell count [10, 19] of the same compound?
The cell count was 11100.

And the cell count [10, 20]?
Its cell count is 13600.

And the remaining NAD [11]?
The remaining NAD was 10 nM (inactive).

What does the source list for `O=C1OC2(c3ccc(O)cc3Oc3cc(O)ccc32)c2ccccc21`?
parasite load remaining [12]: 58.1% (inactive); viability [12]: 92.3%; nuclear beta-catenin stimulation ([1]; at 10 µM): -0.4% (inactive); nuclear beta-catenin stimulation ([1]; stimulation, at 2 µM): 3.4%; insulin secretion stimulation [2]: 3.7% (inactive); viability decrease [3]: 6.1% (inactive); tube area decrease [4]: 15.8% (inactive); GLP1 secretion stimulation [5]: -2.3% (inactive); inhibition of viability [6]: 9.8% (inactive); viability decrease (inhibition) [7]: 16% (inactive); viability decrease (inhibition) [8]: -11.6% (inactive); red/green cell ratio (normalised) [9]: 1.43 (inactive); normalised cell number [9, 15]: 1.11; normalised cell number [9, 16]: 1.6; fold change [10, 17]: 0.894 (inactive); fold change [10, 18]: 5.09; cell count [10, 19]: 11200; cell count [10, 20]: 12500; remaining NAD [11]: 10 nM (inactive)

Which results are given for `CC(O)(P(=O)(O)O)P(=O)(O)O`?
parasite load remaining [12]: 84.2% (inactive) and 72.4% (inactive) and 27.7% (inactive); viability [12]: 97.4% and 110% and 90%; nuclear beta-catenin stimulation ([1]; at 10 µM): 3.1% (inactive); nuclear beta-catenin stimulation ([1]; stimulation, at 2 µM): 1.7%; insulin secretion stimulation [2]: 0.9% (inactive); viability decrease [3]: 12.5% (inactive); tube area decrease [4]: 8.2% (inactive); GLP1 secretion stimulation [5]: 1.6% (inactive); inhibition of viability [6]: 9.4% (inactive); viability decrease (inhibition) [7]: 2.7% (inactive); viability decrease (inhibition) [8]: 9.1% (inactive); red/green cell ratio (normalised) [9]: 0.95 (inactive); normalised cell number [9, 15]: 1.05; normalised cell number [9, 16]: 1; z-score ([13]; MELAS cybrid survival, CellTiter-Glo 48 h, stronger effect = higher value): -0.62 (inactive) and 0.631 (inactive); z-score ([13]; Rieske KO mouse fibroblast survival, CellTiter-Glo 72 h): -0.885 and -0.197; remaining NAD [11]: 10 nM (inactive); z-score [14]: -2.15 (inactive) and 0.43 (inactive)
